Reference: PubChem BioAssay
Potency and affinity values are given separately. Results filed as inconclusive are left out. Active and inactive are the calls of the source. Unless noted, no rule for the calls is given here.

Assays:
[1] = RMG-1 ovarian cancer cell viability loss – cherry-pick, dose response (AID 687029;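 active = signal drop whose fitted half-maximal concentration is at most twice the top valid dose, in every test run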;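 also: cells exposed to compound for 96 hours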)
[2] = CMV-driven luciferase expression suppression in HEK293 – cell-based, luminescence, dry powder, counter-screen for Pax8 inhibitor project, dose response (AID 743020;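 active = signal-lowering compounds whose fitted half-maximal concentration is at or below twice the top tested dose in every run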;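 also: HEK293 cells stably expressing the CMV luciferase reporter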)
[3] = general cell-killing toxicity readout – plate reader, dry powder samples, cytotoxicity control for PAX8 inhibitor project, dose response (AID 743021)
[4] = IGROV1 cell killing – plate reader, dry powder samples, PAX8 inhibitor project, dose response (AID 743043);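 also: more negative means fewer viable cells or more cytotoxicity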
[5] = toxicity toward immortalized ovarian surface epithelium – cell-based, plate reader, dry powder samples, cytotoxicity control for PAX8 inhibitor project, dose response (AID 743045);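 also: more negative values mean more cell killing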
[6] = OVCAR-3 cell viability loss – plate reader, dry powder samples, PAX8 inhibitor project, dose response (AID 743044); conditions: max activity: at 35 µM unless noted
[7] = A2780 cell killing – plate reader, dry powder samples, cytotoxicity control, dose response (AID 743046)
[8] = OVCAR8 cell viability loss – plate reader, dry powder samples, PAX8 project, dose response (AID 743197)
[9] = A549 cell cytotoxicity, dose response, cytotoxicity control, plate reader, cherry-pick, antagonist series (AID 743412)

Measured: outcome

C[C@@H]1CCCCO[C@H](CN(C)C(=O)Cc2ccccc2)[C@@H](C)CN([C@@H](C)CO)C(=O)c2cc(NC(=O)Nc3ccc(C(F)(F)F)cc3)ccc2O1
inactive: [1] | [2] | [3] | [4] | [5]

Cc1ccc2cccc(NS(=O)(=O)c3ccccc3)c2n1
inactive: [1] | [2] | [3] | [6]

Cc1ccc(S(=O)(=O)N(C)C[C@@H]2Oc3cc(C#Cc4ccncc4)ccc3S(=O)(=O)N([C@H](C)CO)C[C@@H]2C)cc1
inactive: [1] | [2] | [3] | [4] | [5] | [7] | [8]

COc1ccc(-c2cnc3c(NC=O)cc(-c4ccccc4OC)cn23)cc1OC
inactive: [1] | [3]

O=C(Nc1ccc(F)cc1)N1CCCCN2[C@@H](CO)[C@@H](c3ccc(C#Cc4ccccc4)cc3)[C@@H]2C1
inactive: [1] | [2] | [3] | [7] | [8]

C[C@@H]1CN([C@H](C)CO)C(=O)c2cc(NC(=O)NC3CCCCC3)ccc2O[C@@H](C)CCCCO[C@H]1CN(C)Cc1ccc(C(F)(F)F)cc1
inactive: [1] | [2] | [3] | [5]

Cc1ccc(S(=O)(=O)Nc2ccc3c(c2)C(=O)N([C@@H](C)CO)C[C@@H](C)[C@H](CN(C)Cc2ccc(C(F)(F)F)cc2)OCCCC[C@H](C)O3)cc1
inactive: [1] | [2] | [3] | [4] | [5] | [7]

Cc1noc(C)c1S(=O)(=O)Nc1ccc2c(c1)C(=O)N([C@H](C)CO)C[C@H](C)[C@@H](CN(C)C(=O)Nc1ccc(C(F)(F)F)cc1)OCCCC[C@H](C)O2
inactive: [1] | [2] | [3] | [4] | [5] | [7]

Cc1ccc(-c2csc(NC3OC(=O)c4ccccc43)n2)cc1 (stereo unspecified)
inactive: [1] | [2] | [3] | [4] | [7]

O=C(/C=C/c1ccccc1)Nc1cccc(C(=O)O)c1
inactive: [1] | [2] | [3] | [6] | [5] | [7] | [9]

O=C(NCCc1ccccc1)c1ccc2c(c1)OCCCO2
inactive: [1] | [2] | [3] | [6] | [7]

CN(C)CCN(C(=O)/C=C/c1cccs1)c1nc2c(F)cc(F)cc2s1
inactive: [1] | [2] | [3] | [5] | [7]

COc1ccccc1C#Cc1ccc2c(c1)O[C@H](CN(C)Cc1cccnc1)[C@H](C)CN([C@@H](C)CO)S2(=O)=O
inactive: [1] | [2] | [3] | [4] | [5] | [7]

Cc1cc(NC(=O)CCCS(=O)(=O)c2nc(-c3cccs3)cc(C(F)(F)F)n2)no1
inactive: [1] | [2] | [3] | [5]

CN(/N=C/c1ccc(O)cc1O)c1nc(-c2ccccc2)cc(-c2ccccc2)n1
inactive: [1] | [3]

CO[C@@H]1CN(C)C(=O)c2cc(NC(=O)c3ccc(-c4ccccc4)cc3)ccc2OC[C@H](C)NC[C@H]1C
inactive: [1] | [2] | [4] | [5] | [8]

COc1ccc(CN(C)C[C@H]2OCCCC[C@@H](C)Oc3ccc(NC(=O)Nc4ccc(F)cc4)cc3C(=O)N([C@@H](C)CO)C[C@@H]2C)cc1
inactive: [1] | [2] | [4] | [5]

CN1c2ccc(-c3ccccc3)cc2[C@H]2[C@H](CCN2C(=O)NC2CCCCC2)[C@@H]1CO
inactive: [1] | [2] | [3] | [4] | [7]

Cc1ccc(S(=O)(=O)Nc2ccc3c(c2)nc(CCN2CCCC2)n3C)cc1
inactive: [1] | [2] | [3] | [4] | [5] | [7]

Cc1ccc(S(=O)(=O)N(C)C[C@@H]2Oc3cc(C#Cc4ccncc4)ccc3S(=O)(=O)N([C@H](C)CO)C[C@H]2C)cc1
inactive: [1] | [2] | [3] | [4] | [5] | [7]

CC(C)CC#Cc1ccc2c(c1)O[C@H](CN(C)Cc1ccc(C(=O)O)cc1)[C@@H](C)CN([C@H](C)CO)S2(=O)=O
inactive: [1] | [2] | [4] | [5] | [7] | [8]

O=S(=O)(c1ccccc1F)N1CC[C@@H]2[C@H]1c1cc(-c3cccc(F)c3)ccc1N[C@@H]2CO
inactive: [1] | [2] | [5] | [7]

C[C@@H]1CN([C@H](C)CO)C(=O)c2cc(NC(=O)Nc3ccccc3)ccc2O[C@@H](C)CCCCO[C@@H]1CN(C)Cc1ccc(C(F)(F)F)cc1
inactive: [1] | [2] | [3] | [5] | [7]

COc1ccc(S(=O)(=O)Nc2ccc3c(c2)CC(=O)N([C@@H](C)CO)C[C@@H](C)[C@@H](CN(C)Cc2ccc(-c4ccccc4)cc2)O3)cc1
inactive: [1] | [2] | [3] | [4] | [5]

C[C@H](CO)N1C[C@H](C)[C@@H](CN(C)Cc2ccc(Cl)c(Cl)c2)Oc2ccc(NS(=O)(=O)c3ccccc3)cc2CC1=O
inactive: [1] | [2] | [3] | [4] | [5] | [7]

COc1ccc(S(=O)(=O)N(C)C[C@H]2OCCCC[C@H](C)Oc3ccc(NS(=O)(=O)c4ccc(F)cc4)cc3C(=O)N([C@@H](C)CO)C[C@@H]2C)cc1
inactive: [1] | [2] | [4] | [5] | [7]

C[C@@H]1CCCCO[C@H](CN(C)Cc2ccc(C(F)(F)F)cc2)[C@H](C)CN([C@@H](C)CO)C(=O)c2cc(NS(=O)(=O)c3ccc(F)cc3)ccc2O1
inactive: [1] | [2] | [3] | [5]

O=C1/C(=C/c2ccccc2F)SC(=S)N1CC(=O)N1CCCCC1c1cccnc1 (stereo unspecified)
inactive: [1] | [2] | [3] | [4] | [7]

Cc1cc(C)c2sc(NNC(=O)c3ccc(S(=O)(=O)N4CCc5ccccc5C4)cc3)nc2c1
inactive: [1] | [2] | [3] | [5]

Cn1nnnc1Sc1ncnc2scc(-c3cc4ccccc4o3)c12
inactive: [1] | [3]

COc1cccc(S(=O)(=O)N2C[C@@H]3N[C@H](C2)C3c2ccc(/C=C/c3ccccc3)cc2)c1 (stereo partly specified)
inactive: [1] | [2] | [7]

COc1ccc(S(=O)(=O)Nc2ccc3c(c2)C(=O)N([C@H](C)CO)C[C@H](C)[C@H](CN(C)Cc2ccc(C(F)(F)F)cc2)OCCCC[C@H](C)O3)cc1
inactive: [1] | [2] | [3] | [4] | [7]

COc1cc(/C=C2\SC(=S)N(CCC(=O)N3CCCCC3)C2=O)cc(OC)c1OC
inactive: [1] | [2] | [3] | [5]

C#CCN(C[C@@H]1[C@@H](OC(=O)NC2CCCC2)[C@@H](OC(=O)NC2CCCC2)Cn2c(=O)ccc(=O)n21)S(=O)(=O)c1ccc(C)cc1
inactive: [1] | [3]

Cc1cccc(N(C)S(=O)(=O)c2ccc(-c3cnc(C4CC4)o3)cc2)c1
inactive: [1] | [3]

O=c1ccc2ccccc2c2ccccc12
inactive: [1] | [3]

O=C(C1CC1)N1C[C@@H]2N[C@H](C1)C2c1ccc(-c2ccccc2F)cc1 (stereo partly specified)
inactive: [1] | [3]

O=C(CCS(=O)(=O)c1ccc(Cl)cc1)Nc1nc(-c2ccncc2)cs1
inactive: [1] | [3]

CCCc1ccc(C(=O)O/N=C(\N)c2ccccn2)cc1
inactive: [1] | [3]

CN(C)c1ncnc2c1nnn2C1OC(CO)C(O)C1O (stereo unspecified)
inactive: [1] | [3]
